Source: PubChem BioAssay AID463173 (ICCB-Longwood Screening Facility, Harvard Medical School, 2010)
In all, about 52,000 compounds went through this assay and about 4,300 (8.3%) were called active. Shown is part of a subset that was picked to be rich in actives. Values without a mark were called inactive. Rule as the data show it: active = survival mostly below about 52% (no sharp cut-off); inactive = mostly above about 56%.

System: DeltatarO mutant
Assay: growth inhibition of S. aureus wild type versus tarO mutant, primary screen, teichoic acid synthesis inhibitors, RN4220, OD600 (AID 463173)
Details: OD600, 18 h, stronger effect = lower value, screened at 18.75 µg/mL (by protocol)

Row | SMILES | survival
1 | COc1ccc(C)cc1NC(=O)CSc1nc2ccccc2nc1N1CCOCC1 | 73%
2 | Cc1ccc(-c2noc(-c3nnn(CC(=O)Nc4ccc(C)cc4Cl)c3N)n2)cc1 | 83%
3 | Cc1ccc(-c2nnn3c2nc(NC2CCC(C)CC2)c2ccccc23)cc1 (configuration not stated) | -4% (active)
4 | CCOc1ccc(NC(=O)c2ccc(F)c(S(=O)(=O)N(Cc3ccc(C(=O)OC)cc3)Cc3ccc(OC)c(OC)c3)c2)cc1 | 47% (active)
5 | CC(=O)c1cccc(NC(=O)CCCSc2nc(-c3ccco3)cc(C(F)(F)F)n2)c1 | 31% (active)
6 | CC1CCN(c2ccc(NC(=O)c3cccc(Cl)c3)cc2C(=O)O)CC1 | 87%
7 | O=C(Nc1cccc(C(F)(F)F)c1)c1cc2nc(-c3ccccc3)cc(C(F)(F)F)n2n1 | 60%
8 | COc1ccc(CCNC(=O)c2ccc3c(c2)sc2nc(-c4ccc(C)cc4)cn23)cc1OC | 81%
9 | N#CC(=C1CCN(Cc2ccccc2)CC1)c1ccccc1 | 85%
10 | COc1ccc(-c2[nH]c(-c3cccc(OC)c3)nc2SCC(=O)Nc2ccc3c(c2)OCO3)cc1 | 55%
11 | Cc1ccc(N2CCN(S(=O)(=O)c3ccc(F)c(C(=O)Nc4ccc(Cl)cc4Cl)c3)CC2C)cc1 (configuration not stated) | -4% (active)
12 | Cc1ccc(Cl)cc1NC(=O)CSCc1cnn(-c2ccccc2)c1-n1cccc1 | 70%
13 | O=C(CSc1nc2ccccc2n1Cc1ccc(F)c(Cl)c1)N1CCN(c2ccc(F)cc2)CC1 | 61%
14 | CC(C)Nc1nc2c(S(=O)(=O)c3cccc(Cl)c3)nnn2c2ccsc12 | 70%
15 | COCCCNC(=O)c1ccc(CSc2nc3cccnc3n2Cc2ccc(OC)cc2)cc1 | 107%
16 | O=C(O)C(=Cc1ccc(-c2cccc(C(F)(F)F)c2)o1)C(=O)O | 65%
17 | CCOC(=O)c1ccc(NC(=O)CSc2nc3ccccc3c(=O)n2CCC(=O)NC2CCCCC2)cc1 | 91%
18 | CCOC(=O)c1ccc(Nc2nc(C)cc(C)n2)cc1 | 85%
19 | COc1cc(NC(=O)Cn2ccn(-c3cc(C)cc(C)c3)c(=O)c2=O)cc(OC)c1 | 71%
20 | NNC(=O)CSc1c(-c2cccs2)[nH]c2ccccc12 | 84%
21 | CCc1nnc2c(N3CCN(c4cc(Cl)ccc4C)CC3)nc3ccccc3n12 | -5% (active)

Row | SMILES | survival
22 | CCCc1ccc(S(=O)(=O)N2CCC(c3nnc(-c4cccc(C)c4)o3)CC2)cc1 | 75%
23 | Cc1ccc(-c2noc(-c3ccc(NCc4cccnc4)c([N+](=O)[O-])c3)n2)cc1 | 104%
24 | Cc1ccc(N2C(=O)c3n[nH]c(C)c3C2c2ccc(C(C)C)cc2)cc1 (configuration not stated) | 39% (active)
25 | CCOC(=O)C1=C(CN2CCN(c3cccc(OC)c3)CC2)NC(=O)NC1c1ccc(OC)cc1 (configuration not stated) | 88%
26 | O=C(NCc1ccccc1)c1ccc2c(c1)CCN2S(=O)(=O)c1ccc(Cl)cc1 | 73%
27 | Cc1cc(C)cc(NC(=O)c2cnn(-c3ccc(C)c(C)c3)c2C2CCNCC2)c1 | 78%
28 | CCOC(=O)c1c(C)oc2ncnc(Nc3cc(C)cc(C)c3)c12 | 94%
29 | Cc1ccc(CN2CCN(C3CCN(S(=O)(=O)N(C)C)CC3)C(=O)C2=O)cc1 | 82%
30 | O=C(NCc1ccccc1Cl)c1ccc(CSCc2ccccc2Cl)o1 | 93%
31 | Cc1ccnc(NS(=O)(=O)c2ccc(NC(=O)c3nc(SC(C)C)ncc3Cl)cc2)n1 | 58%
32 | CCCOc1ccc(CNC(=O)Cn2ncn3c(cc4sc(CC)cc43)c2=O)cc1 | 94%
33 | COc1cccc(Cn2c(=O)n(Cc3ccco3)c(=O)c3oc4ccccc4c32)c1 | 66%
34 | CC(C)(C)c1ccc(S(=O)(=O)c2cnc(SCC(=O)Nc3ccc4c(c3)OCCO4)[nH]c2=O)cc1 | 120%
35 | O=C(NCCc1ccccc1Cl)c1ccc2c(c1)nc1n2CCCCC1 | 80%
36 | CCC(C(=O)Nc1cc(Cl)ccc1OC)n1nc(-c2ccccc2)ccc1=O (configuration not stated) | 24% (active)
37 | Cc1ccsc1CN(Cc1ccco1)c1cnc(S(C)(=O)=O)nc1C(=O)Nc1ccc(Cl)cc1 | 40% (active)
38 | NS(=O)(=O)c1ccc(NC(=O)c2csnn2)cc1 | 80%
39 | COc1ccc(Nc2oc(-c3ccc(COc4ccccc4)o3)nc2C#N)cc1 | 100%
40 | O=C(Cc1ccccc1)Nc1sc2c(c1C(=O)Nc1cccc(Cl)c1)CCCCC2 | 65%
41 | Cc1ccc(CNC(=O)C(C(C)C)N2Cc3ccccc3C2=O)cc1 (configuration not stated) | 73%
42 | Cc1ccc2c(=O)cc(C(=O)Nc3ccc(S(=O)(=O)N4CCCC(C)C4)cc3)oc2c1C (configuration not stated) | 51% (active)

Row | SMILES | survival
43 | CCN(CC)c1nc(-c2ccc(C(C)(C)C)cc2)nc2ccccc12 | -1% (active)
44 | Cc1cccc(C)c1Nc1c(-c2ccccn2)nc2ccc(Cl)cn12 | 135%
45 | COc1ccc(NC(=O)N2CCc3c(sc4c3CCCC4)C2c2ccccc2OC)cc1 (configuration not stated) | 54% (active)
46 | CCN(C(=O)CSc1nc2ccccc2n1CC(=O)N1CCCC(C)C1)c1ccccc1 (configuration not stated) | 109%
47 | Cc1ccc(NC(=O)Cn2c(CCC(=O)O)ccc2-c2cccs2)cc1Cl | 59%
48 | CC(=O)c1ccc(NC(=O)CSc2cn(CC(=O)N3CCCCC3)c3ccccc23)cc1 | 63%
49 | O=c1c2cn[nH]c2nc(SCc2c(F)cccc2F)n1-c1ccc(Cl)cc1 | 91%
50 | Cc1ccc(Cn2cnc3nc4c(cc3c2=O)CCCC4)cc1 | 81%
51 | CCc1cccc(C)c1NC(=O)C(CC)n1ncn2c(cc3cc(C)ccc32)c1=O (configuration not stated) | 86%
52 | COc1cccc(-c2cc(C(=O)Nc3ccn(Cc4ccc(C)cc4)n3)no2)c1 | 33% (active)
53 | CCc1c(C)c2ccc(O)c(CN3CCN(c4ccc(OC)cc4)CC3)c2oc1=O | 55%
54 | COc1ccc(NC(=O)c2oc3ccc(S(=O)(=O)N4CCCCC4)cc3c2C)cc1 | 87%
55 | CCCCNc1nc2c(c(=O)n(Cc3ccccc3)c(=O)n2C)n1C | 66%
56 | O=S(=O)(Nc1ccccn1)c1cccs1 | 83%
57 | Cc1ccccc1CSc1nnc2[nH]c(=O)cc(C)n12 | 84%
58 | CCOc1ccc(NC(=O)CSc2ncc3c(n2)-c2ccccc2N(C)S3(=O)=O)cc1 | 75%
59 | CCOC(=O)c1cccc(NC(=O)CCNS(=O)(=O)c2cccc3nonc23)c1 | 46% (active)
60 | COc1ccccc1C(=O)Nc1cccc(C(=O)OCc2cc(=O)n3c4c(sc3n2)CCCC4)c1 | 92%
61 | Nc1cc(=O)nc(SCC(=O)Nc2ccc(F)cc2)n1-c1cccc(Cl)c1 | 145%
62 | Cc1coc2c(C)c3oc(=O)c(CCC(=O)NCCc4ccccc4F)c(C)c3cc12 | 57%
63 | Cc1ccc(CNC(=O)CC(C)S(=O)(=O)c2cc3c(cc2C)NC(=O)CO3)cc1 (configuration not stated) | 89%

Row | SMILES | survival
64 | COc1ccc(NC(=O)CC2C(=O)N(c3ccc(C)cc3)C(=O)N2CCc2ccccc2)cc1 (configuration not stated) | 62%
65 | CCCNC(=O)c1c(O)c2ccccc2n(C)c1=O | 93%
66 | Cc1ccc(NC(=O)COc2ccc3oc4c(c3c2)CCCC4)cc1C | 70%
67 | Cc1nn(-c2ccc(Cl)cc2)c2nc(-c3cccnc3)cc(C(F)(F)F)c12 | 39% (active)
68 | Fc1ccccc1OCc1nc(-c2ccc(-n3cccc3)cc2)no1 | 75%
69 | CC(C)Oc1ccccc1-c1nc(SCC(=O)c2ccc(F)cc2)n[nH]1 | 40% (active)
70 | CCN1CCOC(=O)C1CC(=O)Nc1cc(Cl)ccc1OC (configuration not stated) | 50%
71 | Cc1cccc(C(=O)Nc2nc3c(s2)CCCC3)c1 | 67%
72 | Cc1cc(C)cc(NC(=O)N2CCC(CN3CCc4ccccc4C3)CC2)c1 | 72%
73 | CC(=O)c1ccc(NC(=O)CC2Oc3ccc(C)cc3NC2=O)cc1 (configuration not stated) | 85%
74 | O=C(Cn1c(=O)n(-c2ccccc2)c(=O)c2c3c(sc21)CCCC3)Nc1ccc(F)cc1 | 98%
75 | COc1ccc(NC(=O)CSc2nc3ccncc3[nH]2)c(OC)c1 | 95%
76 | CCOc1ccc(-c2cn(-c3ccc(OC)cc3)c(SCC(=O)Nc3ccccc3Cl)n2)cc1 | 99%
77 | CC1CCCN(Cc2c(O)ccc3c(=O)c(Oc4ccccc4Cl)c(C(F)(F)F)oc23)C1 (configuration not stated) | 88%
78 | O=C(c1ccco1)n1nc(-c2ccccc2)nc1NCc1ccc(F)cc1 | 65%
79 | CC(C)Cn1c(=O)c2ccccc2n2c(CCC(=O)N3CCN(c4ccccc4F)CC3)nnc12 | 92%
80 | CC(=O)N1CCCc2cc(S(=O)(=O)NCc3cccc(C)c3)ccc21 | 78%
81 | CCc1ccc(NC(=O)CSc2ncc(S(=O)(=O)c3cc(C)ccc3C)c(=O)[nH]2)cc1 | 59%
82 | O=C(Nc1cccnc1)c1cc(-c2ccc(Cl)cc2)on1 | 61%
